# This is a sample that favours compounds with a hit; in the whole collection about 13% have one here.
# FMDV antiviral: foot and mouth disease virus antiviral activity. FMDV antiviral cell-based qHTS. Potency, µM (top dose mostly 57.9 µM), for the others: at the top dose activity change, negative = inhibition, hits mostly inhibitors. 410,000 tested, 1.2% active. AID 1159524; calls by dose curve; tested in HEK293T cells; further: read-out not given here; potency means the concentration at half of the fitted maximal effect; on the % scale 0 is the no-effect control and ±100 the full control effect; nearly all actives have a fitted effect of over 45% in size
# Cycloheximide cs: counter-screen for Shiga toxin inhibitors: cycloheximide protein synthesis inhibition; cell reporter, cycloheximide protein synthesis inhibition counterscreen; max response, %; 300,000 tested, 12% active; AID 2314; in the data active means max response mostly above about 13%, no sharp cut-off; inactive means mostly below about 14%; further: read at 38.3 µM for the half of the compounds with a filed dose; 0% is about no effect
# HCV inh: HCV inhibition; Huh7.5.1 HCVcc-Cre infection, luciferase reporter, 44 h; Potency, µM (top dose mostly 41.8 µM), for the others: top-dose activity change, negative = inhibition, actives largely listed as inhibitors; AID 651820; 340,000 tested, 3.4% active; active means well fitted inhibition curve with a large enough effect; inconclusive means small, poorly fitted or top-dose-only effect, or another doubt; inactive means no such curve, though single readings can be large or run the other way; further: potency means the concentration at half of the fitted maximal effect; on the % scale 0 is the no-effect control and ±100 the full control effect
#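 HCVcc-Cre virus at an moi near 0.5 was added right after compound to cells cultured 4 h from seeding (1,000 cells/well). Luciferase activity was determined 44 h later, 15 min after substrate addition at RT.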
# Marburg entry inh: blocks Marburg virus binding to or entry into cells; Marburg virus pseudotyped entry inhibition, cell reporter; Potency, µM (top dose mostly 37.8 µM), without a hit: at the highest dose activity change, negative = inhibition, actives largely listed as inhibitors; 300,000 tested, 1.8% active; AID 540276; calls by dose curve; tested in HEK293 cells; further: potency means the concentration at half of the fitted maximal effect; on the % scale 0 is the no-effect control and ±100 the full control effect
# Shiga toxin inh: blocks Shiga toxin action in Vero cells | Vero cells, Shiga toxin protein synthesis inhibition reporter | inhibition, % at 38.7 µM | 290,000 tested, 9.2% active | AID 2315; in the data active means inhibition mostly above about 28%, no sharp cut-off; inactive means mostly below about 43%; further: 0% is about no effect
# Lassa entry inh: blocks Lassa virus binding to or entry into cells. AID 540256. Lassa virus pseudotype entry inhibition, cell reporter. 300,000 tested, 1.2% active. Potency, µM (top dose mostly 37.9 µM), for inactives: at the highest dose activity change, negative = inhibition, usual class: inhibitors; calls by dose curve; tested in HEK293 cells; further: potency means the concentration at half of the fitted maximal effect; on the % scale 0 is the no-effect control and ±100 the full control effect; nearly all actives have a fitted effect of over 50% in size
# An asterisk follows results filed as active; ? = inconclusive; . = no result given; ! = not confirmed by another sample; [ ] = remark or other dose.
SMILES,FMDV antiviral,Cycloheximide cs,HCV inh,Marburg entry inh,Shiga toxin inh,Lassa entry inh
COc1ccc(NC(=O)C2C(c3ccccc3)C2(Cl)Cl)c(OC)c1 (centres undefined),-26.7%,-3.0,?,.,-12.8,.
CC(NCC(O)COCCC12CC3CC(CC(C3)C1)C2)c1ccccc1 (centres undefined),31.6µM*,-5.6,7.94µM*,11.6µM*,-17.2,?
CCCCC(=O)NNC(=S)NC(=O)c1ccc(C)cc1,-7.4%,22.5,-28.1%,5.1%[46.1 µM],49.3*,-9.9%[46.1 µM]
c1ccc(-c2nnc(C3CC(c4cccnc4)=NO3)o2)cc1 (centres undefined),-2.7%,14.9*,-9.6%,.,20.1,.
CSc1ccccc1C(=O)Nc1cccc(C)c1,28.4%,10.9,-8.1%,?,-3.8,?
Cc1ccc(CNC(=O)CN2C(=O)C3(SCC(=O)N3c3ccc(F)c(F)c3)c3ccccc32)cc1 (centres undefined),5.4%,.,.,.,.,-3.9%[46.1 µM]
CCN(C1CCS(=O)(=O)C1)S(=O)(=O)c1ccc(Cl)s1 (centres undefined),-15.2%,.,25.0%,-5.5%,.,6.5%[46.1 µM]
Clc1ccc(-c2nnc(-c3cccnc3)o2)cc1,56.7%,19.6*,1.2%,-8.9%,55.5*,6.0%
CC1=C2C(O)C(=O)OC3CC4C(C)(C)C(=O)C=C[C@]4(C)C(CC1)[C@@]23C (some centres undefined),-8.0%,.,.,.,.,.
Clc1cccc(C2=NOC(c3nnc(-c4ccccc4)o3)C2)c1 (centres undefined),-4.7%,-2.1,-11.0%,.,-2.9,.
COCCCNC(=S)NNC(=O)c1ccc(C(C)(C)C)cc1,-16.2%,2.6,7.6%,.,-19.4,.
CCN(CC)CCCN=C1N[C@@H](c2cccc(C(F)(F)F)c2)C(C(=O)OC)=C(C)N1CC,-3.8%,.,10µM*,.,.,.
COC(=O)c1ccc(NC(=O)c2ccccc2SC)cc1,54.5%,27.3*,-15.9%,25.4%,46.2*,?
Cc1[nH]c(=O)[nH]c(=O)c1NC(=O)CSc1ncccc1-c1nc2ccccc2[nH]1,10.0%,20.2,-4.7%,1.4%,48.8,-21.9%
CC12CCC(C(=O)N(CCCCN3CCN(Cc4ccccc4)CC3)C1=O)C2(C)C (centres undefined),-15.2%,-2.0,-4.1%,?,1.6,5.7%[46.1 µM]
Cc1sc2ncnc(N/N=C/c3ccccc3O)c2c1C,30.1%,35.9*,?,3.16µM*,33.5*,10.3µM*
Cc1ccc(C(OCC(O)CNCc2ccc(F)cc2)c2ccccc2)cc1 (centres undefined),?,-7.9,8.91µM*,.,-5.9,.
Cc1ccc(-c2nnc(-c3cccnc3)o2)cc1,20.8%,36.2*,-6.9%,.,81.2*,.
CC(C)NCC(O)COc1cccc2ccccc12 (centres undefined),-23.5%,-1.2,-15.1%,0.794µM*!,-12.3,-7.6%
Cc1cccc(CSc2nc3c(cc2C#N)CN(C)CC3)c1,3.3%,8.6,14.1µM*,5.3%,7.7,9.1%
Cc1sc2ncnc(N[C@@H](Cc3ccccc3)C(=O)O)c2c1C,3.4%,-1.8,11.8%,2.6%[46.1 µM],-9.5,-1.4%
CCN1/C(=C/c2cc[n+](C)cc2)C=Cc2cc(C)ccc21,5.01µM*,-1.2,5.01µM*,?,8.2,?
CCN1/C(=C/c2ccc3ccccc3[n+]2CCCS(=O)(=O)[O-])C=Cc2cc(C)ccc21,?,2.9,20.8%,23.1%[46.1 µM],-4.6,14.1%[46.1 µM]
Brc1ccc(-c2nnc(-c3cccnc3)o2)cc1,27.2%,.,-4.1%,7.9%,.,?
CCOc1cccc2sc(N(CCN(C)C)C(=O)c3ccc4c(c3)OCCO4)nc12,-3.5%,-0.8,.,-7.1%,-17.9,-26.4%
SMILES,FMDV antiviral,Cycloheximide cs,HCV inh,Marburg entry inh,Shiga toxin inh,Lassa entry inh
O=C(c1ccccc1)c1ccc(OCC(O)CNCc2ccc(F)cc2)cc1 (centres undefined),1.8%,-5.2,-3.6%,?,-9.7,19.7%
COc1ccc(C(OCC(O)CNC(C)c2ccccc2)c2ccc(OC)cc2)cc1 (centres undefined),4.0%,-3.8,-26.4%,3.55µM*,7.0,?
CCCCC(=O)NNC(=S)NC(=O)c1ccc([N+](=O)[O-])cc1,-12.8%,-0.7,-3.4%,.,-16.5,.
Cc1sc2ncnc(N/N=C/c3ccc(O)cc3)c2c1C,5.2%,16.0,11.2µM*,?,15.7,?
O=C(COC(=O)c1ccc(Cl)nc1)Nc1nnc(-c2ccccc2)o1,-1.7%,.,27.8%,8.6%,.,-8.0%
Cc1cccc(C)c1OCC(O)CNC(C)c1ccccc1 (centres undefined),-22.5%,-1.6,12.6µM*,?,-5.7,?
O=C(/C=C/c1ccccc1)N1CCN(c2c(Cl)cccc2[N+](=O)[O-])CC1,?,0.5,0.4%,-6.5%,-13.9,9.2%
Cc1c(C(=O)Nc2ccc3c(c2)CCC3)cccc1[N+](=O)[O-],25.3%,95.5*,-11.6%,13.3%,125.3*,?
CCC(O)CNC(=O)c1cnn(-c2ncc3c(n2)-c2ccccc2CCC3)c1C1CC1 (centres undefined),38.0%,.,.,.,.,.
NC(=O)c1cc(N2CC2)c([N+](=O)[O-])cc1[N+](=O)[O-],1.26µM*,.,0.3%,?,.,-15.0%
Cc1ccc(Nc2ncnc3sc4c(c23)CCC(C)C4)cc1C (centres undefined),-13.8%,.,.,0.1%[46.1 µM],.,17.0%[46.1 µM]
COc1ccc(-c2nnc(-c3ccc(N)cc3)o2)cc1,46.3%,43.9*,-2.1%,9.3%,61.9*,7.7%
NCC(O)COCCC12CC3CC(CC(C3)C1)C2 (centres undefined),-11.4%,7.4,10.5%,-24.4%[46.1 µM],-25.8,9.7%
CSc1ncccc1-c1nc2ccccc2[nH]1,42.4%,27.9*,10.6%,?,50.6,10.8%
COc1ccc(/C=N/Nc2ncnc3sc(C)c(C)c23)cc1,4.8%,14.0,-19.4%,15.7%,30.7,9.0%
Cc1ccc(Nc2ncnc3sc(C)c(C)c23)cc1C,9.0%,31.0*,?,18.9%,43.3,14.6%
CSc1ccccc1C(=O)Nc1ccc2c(c1)CCC2,25.7%,20.9,8.2%,?,41.1*,-13.7%[46.1 µM]
O=C(Nc1ccc2c(c1)CCC2)c1ccccc1Br,38.8%,33.5*,-9.4%,?,62.8*,?
COCCCNC(=S)NC(=O)c1ccc(C)cc1,-8.8%,77.7*,-3.5%,?,123.0*,?
Cc1cc(C)cc(OCc2cc(=O)n3c(-c4ccccc4)csc3n2)c1,0.0%,.,.,-0.8%[46.1 µM],.,3.7%[46.1 µM]
CCSc1ncccc1-c1nc2ccccc2[nH]1,31.7%,38.4*,-12.6%,8.0%,99.3*,6.1%
CCn1cc(C(=O)NCCCN2CCC(C)CC2)c(=O)c2cc(S(=O)(=O)N3CCOCC3)ccc21,14.4%,-2.0,-1.6%,.,-14.5,.
N#Cc1cc2c(nc1SCc1ccccc1)CCCC2,5.6%,-0.9,1.4%,0.0%,-3.4,0.3%
CN1CCc2nc(SCc3ccccc3Br)c(C#N)cc2C1,-2.3%,-2.3,7.94µM*,-7.9%,-13.9,-12.9%
COC(=O)c1ccc(NC(=O)c2ccccc2C(=O)Nc2ccc(C(=O)OC)cc2)cc1,50.3%,.,-7.1%,?,.,-9.6%[46.1 µM]
